# An excerpt weighted towards active compounds, which were near 1.2% of everything screened.
# RN4220 kill = S. aureus RN4220 growth inhibition; inhibition, % (test concentration not listed); hit rate 0.33% among 330,000; AID 1259311; OD600, 16 h; in the data active = inhibition above about 85%;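 note: plate controls were untreated cells for no effect and reference antibiotic for full effect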
# PriA SSB inh = inhibitors of Klebsiella pneumoniae PriA binding to SSB C-terminal tail; hit rate 0.6% among 430,000; AlphaScreen SSBct-PriA binding, biotinylated peptide; inhibition, % at 33 µM; AID 1272365; in the data active = inhibition mostly above about 37%, no sharp cut-off; inactive = mostly below about 20%;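 note: plate controls were negative control peptide for no effect and reference peptide for full effect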
# MazEF act = MazEF (E. coli) toxin RNase activation; P0AE70; hit rate 0.32% among 350,000; activation, % at 20 µM; FAM/BHQ RNA-DNA oligo cleavage fluorescence, 5 h; in the data active = activation above about 50%
# Target sequence (P0AE70 whole entry, looked up): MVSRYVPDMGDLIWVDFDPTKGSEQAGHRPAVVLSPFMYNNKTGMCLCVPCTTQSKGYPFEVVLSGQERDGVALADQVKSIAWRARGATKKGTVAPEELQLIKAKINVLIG
# BJeLR viability = BJeLR cell viability loss | BJeLR (HRASV12) viability, CellTiter-Glo ATP luminescence, 48 h | AID 1554 | inhibition, % (concentration not given with the values) | hit rate 0.17% among 300,000; in the data active = inhibition above about 50%
# Sa ugtP lethal = compounds lethal to S. aureus RN4220 ugtP deletion mutant. OD600 growth, 16 h. growth inhibition, % (concentration not given with the values). hit rate 0.54% among 330,000. AID 1259309; in the data active = growth inhibition above about 68%;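 note: plate controls were untreated wells for no effect and antibiotic for full effect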
# The depositor's hits bear a star; · = no result given.
SMILES,RN4220 kill,PriA SSB inh,MazEF act,BJeLR viability,Sa ugtP lethal
CCOC(=O)C(O)(c1ccc(NC(=S)NC(=O)c2ccc(Cl)cc2Cl)cc1)C(F)(F)F (stereo unspecified),24,-8,0,12,84*
NC(=O)CSc1nc2c(c(=O)n1-c1ccccc1)C1(CCCCC1)Cc1ccccc1-2,-7,1,1,8,90*
O=C(c1ccc(OC(F)(F)F)cc1)N(Cc1cccs1)C1CCOCC1,·,-7,·,·,·
CN(C)/C=C/C(=O)c1cnc(-c2cccc(Cl)c2)s1,3,-1,-5,9,6
CCOC(=O)C=c1sc(=Cc2ccccc2C)c(=O)n1CC(=O)NCc1ccc2c(c1)OCO2,-1,-6,·,·,1
CC(C)COc1ccc(-c2nn(-c3ccccc3)cc2/C=C2/SC(=S)N(CC(=O)O)C2=O)cc1,98*,-4,-2,0,71
COc1cccc(CNc2ccc3[nH]c(=O)[nH]c3c2)c1OCc1ccccc1Cl,2,79*,2,-11,-8
C[C@@H]1O[C@@H](O[C@H]2C[C@@H](O)[C@]3(CO)[C@H]4[C@H](O)C[C@]5(C)[C@@H](C6COC(=O)C6)CC[C@]5(O)[C@@H]4CC[C@]3(O)C2)[C@H](O)[C@H](O)[C@H]1O (stereo partly specified),·,-2,-3,71*,·
COc1ccccc1C(=O)Nc1nc2ccccc2[nH]1,·,-5,6,109*,·
COc1ccc2oc(C(=O)Nc3ccc(N4CCOCC4)cc3)c(C)c2c1,7,21,1,-9,-2
COc1ccc(-c2cc3c(=O)[nH]nc(SCc4nc(-c5cccc(Cl)c5)no4)n3n2)cc1OC,·,-19,·,·,·
COc1ccc(Br)cc1CNc1ccc2[nH]c(=O)[nH]c2c1,-2,39*,6,10,-10
CCn1c2c(c(=N)c3c1CCC3)CCCC2,3,-17,8,-28,9
CCN(CC)CCCNC(=O)c1cc(-c2ccccc2)c(N2CCCCC2)s1,4,-3,35,51*,88*
O=C(Nc1ccc2oc(-c3ccncc3)nc2c1)c1ccc([N+](=O)[O-])o1,100*,-6,3,-4,77
CCCN1C(=O)/C(=C/c2ccc(N3CCCC3)c(C)c2)NC1=S,-2,-20,-16,7,-13
COC(=O)c1c[nH]c2c1-c1cc(C(=O)OCc3ccccc3)n(S(=O)(=O)c3ccc(C)cc3)c1C(=O)C2=O,·,-17,75*,·,·
Cn1cccc1C(CNC(=O)C(=O)Nc1ccc2c(c1)OCO2)N1CCc2ccccc2C1 (stereo unspecified),·,-19,·,·,·
O=C(Nc1ccccc1Cc1ccccc1)C1CC(=O)N(c2ccc3c(c2)OCCO3)C1 (stereo unspecified),3,-1,4,-2,4
NS(=O)(=O)c1ccc(N2N=C(c3ccccc3)CC2c2cccc(F)c2)cc1 (stereo unspecified),11,-37,-1,-10,-26
O=[N+]([O-])c1cc(O)cc2cccnc12,·,32,·,·,·
CN1CCN(Cc2nnc(-c3ccccc3)o2)CC1,0,-6,-1,2,0
COc1cc(C=NNC(=O)c2ccccc2)ccc1OS(=O)(=O)c1ccccc1,-3,-6,·,·,90*
CCOC(=O)c1c(C)[nH]c(C2=NNC(=Nc3ccccc3OC)SC2)c1C,6,54*,-14,-7,-1
COc1cc(-c2nc3ccc4ccccc4c3c3c2CCC3)ccc1O,99*,15,5,-22,101*
SMILES,RN4220 kill,PriA SSB inh,MazEF act,BJeLR viability,Sa ugtP lethal
C=CCOc1ccc(/C=C2\SC(=S)N(NS(=O)(=O)c3ccc(C)cc3)C2=O)cc1,63,-2,1,4,88*
CC(=NNC(=S)Nc1ccc(C)cc1)c1cc2ccccc2o1,0,38*,·,·,15
CCOc1ccc(-c2cc(=O)n(CC(=O)N(Cc3ccccc3)c3ccccc3)cn2)cc1,·,-8,·,·,·
COc1ccc(OC)c(-c2cc(C(=O)N3CCC4(CC(=O)c5ccccc5O4)C3)n(C)n2)c1 (stereo unspecified),·,9,·,·,·
O=C(NCC1CCCO1)c1nn2c(C(F)(F)F)cc(-c3cc(Br)cs3)nc2c1Br (stereo unspecified),9,-8,71*,-5,6
CN(C)CCCNC(=O)c1ccc(-c2nc(-c3ccc(Cl)cc3)cs2)cc1,32,-19,-14,5,84*
Nc1nnc(SCC(=O)c2ccc([N+](=O)[O-])cc2)s1,95*,8,-4,-8,54
O=[N+]([O-])c1ccc(N2CCCCC2)cc1O,·,74*,·,·,·
Cc1cccc2[nH]c3c(N4CC=C(c5ccc(F)cc5)CC4)ncnc3c12,73,13,5,-5,89*
COc1ccc(-c2nnc(N)s2)c(OC)c1,·,-9,·,·,·
COc1cc(C=NNC(=O)CC#N)ccc1OC/C=C/c1ccccc1,-1,68*,·,·,7
COc1ccc(C(=O)Nc2nnc(C)s2)cc1S(=O)(=O)N1CCOCC1,-2,3,1,·,-6
O=C(Nc1nc(-c2ccccn2)cs1)c1ccccc1,·,101*,·,·,·
CCn1ccnc1CNCc1cn(-c2cc(C)ccc2C)nc1-c1ccccc1,0,87*,4,0,-2
OCc1ccnc2c(O)cccc12,2,87*,3,-8,4
c1ccc(-c2ccc(SCc3ccccn3)nn2)cc1,·,32,·,·,·
CCCN1CCCc2cc(CCNC(=O)COc3ccccc3C)ccc21,·,68*,·,·,·
CCc1c(C)nc(-n2nc(C)cc2N)[nH]c1=O,·,93*,·,·,·
CCn1cc(NC(=O)N2CCN(c3cccc(Cl)c3)CC2)c2ccccc21,·,31*,·,·,·
CCc1ccc(OC(=O)c2cncc(Br)c2)cc1,4,-21,-3,1,3
COc1ccc(/C=C/C(=O)c2ccc([N+](=O)[O-])o2)cc1OC,·,4,12,70*,·
Cc1cc(COC(=O)C2N3C(=O)C(NC(=O)COc4ccccc4)C3SC2(C)C)on1 (stereo unspecified),100*,·,·,·,100*
O=C(Nc1ccc(-c2ccc3nnc(-c4ccncc4)n3n2)cc1)c1cccc([N+](=O)[O-])c1,·,-5,·,·,·
C#CCSc1nnc(-c2cccc3ccccc23)o1,10,-87,0,6,8
Cc1ccc(C)c(N2CCN(C(=O)c3ccc(CS(=O)Cc4ccc(Cl)cc4)o3)CC2)c1 (stereo unspecified),-3,5,-5,8,49
SMILES,RN4220 kill,PriA SSB inh,MazEF act,BJeLR viability,Sa ugtP lethal
COc1ccccc1C(=O)N/N=C/C(C)=C/c1ccccc1,·,·,2,7,·
NCCOc1ccccc1OCCN,-1,1,4,-13,1
O=C(CSc1ccc(-c2ccccn2)nn1)Nc1cccc([N+](=O)[O-])c1,·,48*,·,·,·
Cc1cccc(-n2c(SCC(N)=O)nc3c(c2=O)C2(CCCC2)Cc2ccccc2-3)c1,-1,2,-5,-4,74
O=[N+]([O-])c1ccc(O)c2ncccc12,99*,133*,-1,41,99*
O=[N+]([O-])c1cccc(-c2cn3nc(-c4ccccc4)c(-c4ccccc4)nc3n2)c1,-4,-7,-1,-5,29
Cc1nc(Nc2cccnc2)sc1C(=O)O,·,-6,·,·,·
CCCCCn1c(=O)c(C(=O)Nc2nc3ccccc3[nH]2)c(O)c2ccccc21,83,-8,-3,-17,101*
O=S(=O)(Nc1cccc(-c2ccc(N3CCCCCC3)nn2)c1)c1ccccc1F,2,4,8,-4,5
